Test results reported in the supplement of paper PMC13380429.

Legend:
[1] = system: Vero E6 infected with SARS-CoV-2; assay: morphology score (similarity to uninfected cells); higher = more like uninfected cells; details: 24 h
[2] = system: Vero E6 infected with SARS-CoV-2; assay: SARS-CoV-2 infection rate relative to infected DMSO; higher = more infection, active = 60 or less; details: 24 h

Compound | morphology score [1] | SARS-CoV-2 infection rate [2]
NC(=O)CCCCn1ccc(/N=C(\N)NCC(F)(F)F)n1 (10 µM) | 0.00958 | 100% (inactive)
Cc1ccc(=O)n(-c2ccccc2)c1 [pirfenidone] (10 µM) | 0.289 | 83% (inactive)
CCC(=O)OCC(=O)[C@@]1(OC(=O)CC)[C@@H](C)C[C@H]2[C@@H]3CCC4=CC(=O)C=C[C@]4(C)[C@@]3(F)[C@@H](O)C[C@@]21C (10 µM) | 0.138 | 104% (inactive)
CCC(C(=O)O)c1ccc(CC(C)C)cc1 (stereo unspecified) [butibufen] (10 µM) | 0.268 | 108% (inactive)
CCN[C@H]1CN(CCCOC)S(=O)(=O)c2sc(S(N)(=O)=O)cc21 [brinzolamide] (10 µM) | 0.267 | 69% (inactive)
OC[C@H]1O[C@@H](O[C@@H]2[C@@H](CO)OC(O)(CO)[C@H]2O)[C@H](O)[C@@H](O)[C@H]1O (mixture of isomers) [lactulose] (10 µM) | -0.0368 | 97.5% (inactive)
COc1ccc2c3c1O[C@H]1C[C@@H](O)C=C[C@@]31CCN(C)C2 [galantamine] (10 µM) | 0.113 | 102% (inactive)
O=C(OCCN1CCOCC1)C1(c2ccccc2)CCCCC1 (10 µM) | -0.00229 | 106% (inactive)
COc1ccc(C2C(=O)c3ccccc3C2=O)cc1 [anisindione] (10 µM) | -0.177 | 114% (inactive)
CCN1C[C@]2(OC(=O)c3ccccc3NC(C)=O)CC[C@H](OC)[C@@]34[C@@H]2C[C@@H]([C@@H]13)[C@@]1(O)C[C@H](OC)[C@H]2C[C@@H]4[C@]1(O)[C@H]2OC [lappaconite] (10 µM) | 0.0794 | 118% (inactive)
C[C@@H]1CCC[C@H](C)N1NC(=O)c1ccc(Cl)c(S(N)(=O)=O)c1 [clopamide] (10 µM) | -0.0797 | 103% (inactive)
O=C(O)CCCN1C(=O)c2cccc3cccc(c23)C1=O [isodibut] (10 µM) | 0.205 | 104% (inactive)
CC(N)Cc1c[nH]c2ccc(OCc3cccs3)cc12 (stereo unspecified) (10 µM) | 0.0586 | 90% (inactive)
O=C(O)c1cc2ccccc2s1 (10 µM) | 0.0676 | 88% (inactive)
CCCCN(Cc1ccc(C(=O)NO)cc1)C(=O)Nc1ccccc1 [nexturastat-A] (0.833333 µM) | 0.112 | 105% (inactive)
O=C(O)CCC/C=C\C[C@@H]1[C@@H](/C=C/[C@@H](O)COc2cccc(Cl)c2)[C@H](O)C[C@@H]1O (racemic) [cloprostenol-(+/-)] (10 µM) | -0.0265 | 110% (inactive)
Cc1cc2c(cc1CC(=O)c1sccc1S(=O)(=O)Nc1onc(C)c1Cl)OCO2 [sitaxentan] (10 µM) | 0.015 | 101% (inactive)
O[C@@H](CN1CCNCC1)Cn1c2ccc(Br)cc2c2cc(Br)ccc21 [BAX-channel-blocker] (0.833333 µM) | 0.121 | 104% (inactive)
COc1ccc2[nH]c3c(-c4cccc5ccccc45)nccc3c2c1 (10 µM) | -0.0282 | 111% (inactive)
CC(C)=CCC/C(C)=C/CC/C(C)=C/CCC(=O)OC/C=C(\C)CCC=C(C)C [geranyl-farnesylacetate] (10 µM) | -0.0168 | 99% (inactive)

Compound | morphology score [1] | SARS-CoV-2 infection rate [2]
CC(CC(C(N)=O)(c1ccccc1)c1ccccc1)N(C)C (stereo unspecified) [aminopentamide] (10 µM) | 0.0885 | 104% (inactive)
CC1(C)OC[C@H](NC(=O)Nc2ccc(Br)cc2Br)[C@H](c2ccccc2)O1 (10 µM) | -0.142 | 112% (inactive)
N#Cc1c[nH]c2c(C(=O)N3CCN(CCc4ccc(F)cc4)CC3)cccc12 [pruvanserin] (10 µM) | 0.117 | 98.5% (inactive)
Clc1ccccc1CN1CCc2sccc2C1 [ticlopidine] (10 µM) | 0.199 | 92.5% (inactive)
Cc1cc(CCC[C@H](CC(=O)NO)C(=O)N[C@H](C(=O)N[C@H](C)c2ccccc2)C(C)(C)C)ccc1-c1ccccc1 (0.833333 µM) | -0.0923 | 102% (inactive)
C=C1C(=O)O[C@@H]2/C=C(\C)CC/C=C(\C)CC[C@@H]12 [costunolide] (10 µM) | 0.222 | 78.5% (inactive)
Cc1cnc(C(=O)NCCc2ccc(S(=O)(=O)NC(=O)NC3CCCCC3)cc2)cn1 [glipizide] (10 µM) | 0.218 | 96% (inactive)
Cc1cc(=O)oc2c(C=O)c(O)ccc12 (10 µM) | 0.206 | 106% (inactive)
CCCCc1nc(Cl)c(CO)n1Cc1ccc(-c2ccccc2-c2nnn[nH]2)cc1 [losartan] (10 µM) | 0.0837 | 99.5% (inactive)
CO/N=C(\C(=O)N[C@@H]1C(=O)N2C(C(=O)[O-])=C(C[n+]3ccn4ncccc43)CS[C@H]12)c1nsc(N)n1 [cefozopran] (10 µM) | 0.0209 | 112% (inactive)
Cc1c(C2CCN(CCc3ccccc3)CC2)noc1-c1ccc(Cl)cc1 (10 µM) | 0.195 | 84% (inactive)
O=S(=O)(NCC1CC1)c1ccc(Nc2nccc(N3CCCc4cc(O)ccc43)n2)cc1 [pyrintegrin] (0.833333 µM) | 0.71 | 60.5% (inactive)
CC(C)[C@H](C(=O)Nc1ccc(C(=O)NO)cc1)c1ccccc1 (10 µM) | 0.0602 | 104% (inactive)
c1ccc(CNc2ncnc3[nH]cnc23)cc1 [6-benzylaminopurine] (10 µM) | 0.186 | 99% (inactive)
COc1ccccc1CN[C@H]1CCCN[C@H]1c1ccccc1 (10 µM) | 0.24 | 86% (inactive)
CC(C)(C)NCC(O)c1cc(Br)no1 (stereo unspecified) [broxaterol] (10 µM) | -0.00593 | 112% (inactive)
COC(=O)C1=CCCN(C)C1 [arecoline] (10 µM) | 0.184 | 100% (inactive)
CC(C)(C)c1cc(/C=C(\C#N)C(N)=S)cc(C(C)(C)C)c1O [tyrphostin-AG-879] (0.833333 µM) | 0.166 | 102% (inactive)
OCCN(CCO)c1nc(N2CCCCC2)c2nc(N(CCO)CCO)nc(N3CCCCC3)c2n1 [dipyridamole] (10 µM) | 0.26 | 90.5% (inactive)
CCCCCCCCCCCCC[N+](C)(C)Cc1ccccc1 [benzalkonium] (10 µM) | 0.0369 | 105% (inactive)

Compound | morphology score [1] | SARS-CoV-2 infection rate [2]
C[C@H](NC(=O)C(C)(C)Oc1ccc(C(F)(F)F)cn1)[C@@H](Cc1ccc(Cl)cc1)c1cccc(C#N)c1 [taranabant] (10 µM) | 0.1 | 101% (inactive)
O=C(Oc1ccc([N+](=O)[O-])cc1)N1CCN(Cc2cccc(Oc3ccccc3)c2)CC1 (10 µM) | 0.162 | 95.5% (inactive)
CN(c1ncccc1CNc1nc(Nc2ccc3c(c2)CC(=O)N3)ncc1C(F)(F)F)S(C)(=O)=O (0.833333 µM) | -0.119 | 106% (inactive)
C[C@]12CCC(=O)C[C@@H]1CC[C@@H]1[C@@H]2CC[C@]2(C)[C@@H](O)CC[C@@H]12 [Dihydrotestosterone] (10 µM) | -0.034 | 110% (inactive)
O=C(/C=C/c1ccc(O)c(O)c1)O[C@@H]1C[C@](O)(C(=O)O)C[C@@H](O)[C@H]1O [chlorogenic-acid] (10 µM) | 0.0432 | 112% (inactive)
Cc1nc2cnc3ccc(C#Cc4cccnc4)cc3c2n1-c1ccc(C(C)(C)C#N)cc1 (10 µM) | 0.114 | 109% (inactive)
O=C1O[C@H](CO)[C@@H](O)[C@H](O)[C@H]1O [gluconolactone] (10 µM) | 0.0736 | 98% (inactive)
CC(C)[C@@H](C)/C=C/[C@@H](C)[C@H]1CC[C@H]2/C(=C/C=C3\C[C@@H](O)CC[C@@H]3C)CCC[C@]12C [dihydrotachysterol] (10 µM) | 0.121 | 106% (inactive)
OC(CCN1CCCCC1)(c1ccccc1)C1CCCCC1 (stereo unspecified) [trihexyphenidyl] (10 µM) | 0.167 | 92% (inactive)
O=S(=O)(c1ccccc1)c1cnc2c(N3CCNCC3)cccc2c1 (10 µM) | -0.0691 | 106% (inactive)
O=C(NCC1CCCCN1)c1cc(OCC(F)(F)F)ccc1OCC(F)(F)F (stereo unspecified) [flecainide] (10 µM) | 0.193 | 87.5% (inactive)
CCOC(=O)C1=C(C)NC(=S)NC1c1cccc(O)c1 (stereo unspecified) [monastrol] (10 µM) | 0.0534 | 93% (inactive)
Cc1ccc(F)cc1C(=O)Nc1ccc(C(=O)N2Cc3cccn3Cc3ccccc32)c(Cl)c1 [lixivaptan] (10 µM) | 0.0414 | 111% (inactive)
CCN(CC)CCNC(=O)COc1ccc(OC)cc1 [mefexamide] (10 µM) | 0.0556 | 113% (inactive)
CC(C)(C)NCC(O)CSc1nc(-c2ccc(C(N)=O)s2)cs1 (stereo unspecified) [arotinolol] (10 µM) | 0.0582 | 106% (inactive)
CN(C)c1ccc(-c2nc3c(N4CCN(CC(=O)Nc5nccs5)CC4)c(Cl)cnc3[nH]2)cc1 (10 µM) | 0.47 | 74.5% (inactive)
CS(=O)(=O)c1ccc(Oc2cc(F)cc(C#N)c2)c2c1[C@H](O)C(F)(F)C2 (10 µM) | 0.0223 | 99% (inactive)
CCN(CCCc1ccccc1)CCCc1ccccc1 [alverine] (10 µM) | 0.397 | 62% (inactive)
